Results published in PubChem BioAssay AID1159580 (chemical genetic matrix, 2015).
Hit rate of the full screen: of about 5,500 compounds, about 2,000 (36%) were called active. Another 18% or so got no clear call; they are omitted. Rule as the data show it: active = normalized growth mostly below about 0.91 (no sharp cut-off); inconclusive = no clear call, values can overlap the other calls; inactive = mostly above about 0.92. The list shows a part of the results.

Assay: chemical genetic growth profiling, strain panel (AID 1159580);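 also: tested at 20 µM; growth read once vehicle control cultures reached saturation at 30 °C; 1 = growth at the plate median or of vehicle wells; lower values mean less growth of the strain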
Conditions: growth OD
[1] = S. cerevisiae deletion strains, locus YDR150W, strain NUM1, stronger effect = lower value
[2] = S. cerevisiae deletion strains, locus YJR075W, strain HOC1, stronger effect = lower value
[3] = S. cerevisiae deletion strains, locus YNL322C, strain KRE1, stronger effect = lower value
[4] = S. cerevisiae deletion strains, locus YPL241C, strain CIN2, stronger effect = lower value
[5] = S. cerevisiae deletion strains, locus YHR030C, strain SLT2, stronger effect = lower value
[6] = S. cerevisiae deletion strains, locus YJL187C, strain SWE1, stronger effect = lower value

Measured: normalized growth

NC(CCP(=O)(O)O)C(=O)O (stereo not given)
inactive: S. cerevisiae deletion strains, locus YAL040C, strain CLN3, stronger effect = lower value 1.01 | S. cerevisiae deletion strains, locus YCL061C, strain MRC1 (second series), stronger effect = lower value 1 | [1] 1.01 | S. cerevisiae deletion strains, locus YDR363W, strain ESC2, stronger effect = lower value 0.988 | S. cerevisiae deletion strains, locus YER002W, strain NOP16, stronger effect = lower value 1.02 | [2] 0.992 | S. cerevisiae deletion strains, locus YNL175C, strain NOP13, stronger effect = lower value 1 | S. cerevisiae deletion strains, locus YNL197C, strain WHI3, stronger effect = lower value 0.983 | S. cerevisiae deletion strains, locus YNL224C, strain SQS1, stronger effect = lower value 0.989 | [3] 0.986 | S. cerevisiae deletion strains, locus YOR083W, strain WHI5 (second series), stronger effect = lower value 1.01 | [4] 1

CC(C)(C)S(=O)(=O)c1cnc(N)nc1N
inactive: S. cerevisiae deletion strains, locus YAL013W, strain DEP1, stronger effect = lower value 1.03 | S. cerevisiae deletion strains, locus YBR229C, strain ROT2, stronger effect = lower value 1.01 | S. cerevisiae deletion strains, locus YDL101C, strain DUN1, stronger effect = lower value 1 | [1] 0.969 | S. cerevisiae deletion strains, locus YEL061C, strain CIN8, stronger effect = lower value 0.993 | S. cerevisiae deletion strains, locus YGR078C, strain PAC10, stronger effect = lower value 1.01 | S. cerevisiae deletion strains, locus YGR229C, strain SMI1, stronger effect = lower value 1.01 | [5] 1.07 | S. cerevisiae deletion strains, locus YHR087W, strain rtc3, stronger effect = lower value 1 | [6] 1.02 | S. cerevisiae deletion strains, locus YJR043C, strain POL32, stronger effect = lower value 0.985 | [2] 1.01 | S. cerevisiae deletion strains, locus YKL190W, strain CNB1, stronger effect = lower value 1 | S. cerevisiae deletion strains, locus YLR039C, strain RIC1, stronger effect = lower value 1.05 | S. cerevisiae deletion strains, locus YLR058C, strain SHM2 (second series), stronger effect = lower value 1.01 | S. cerevisiae deletion strains, locus YLR085C, strain ARP6, stronger effect = lower value 1.05 | S. cerevisiae deletion strains, locus YLR262C, strain YPT6, stronger effect = lower value 1.06 | S. cerevisiae deletion strains, locus YML094W, strain GIM5, stronger effect = lower value 1.01 | S. cerevisiae deletion strains, locus YMR219W, strain ESC1, stronger effect = lower value 1.01 | S. cerevisiae deletion strains, locus YMR263W, strain SAP30, stronger effect = lower value 0.986 | S. cerevisiae deletion strains, locus YNL153C, strain GIM3, stronger effect = lower value 1 | S. cerevisiae deletion strains, locus YNL298W, strain CLA4 (second series), stronger effect = lower value 1.04 | [3] 1.02 | S. cerevisiae deletion strains, locus YNR030W, strain Alg12, stronger effect = lower value 1.03 | S. cerevisiae deletion strains, locus YPL055C, strain LGE1, stronger effect = lower value 0.972 | [4] 1.02 | S. cerevisiae deletion strains, locus YPR135W, strain CTF4, stronger effect = lower value 1.03 | S. cerevisiae strains, strain wild type, stronger effect = lower value 1.01

CC1CC(OC(=O)c2ccccc2O)CC(C)(C)C1 (stereo not given)
inactive: S. cerevisiae deletion strains, locus YAL021C, strain ccr4, stronger effect = lower value 0.977 | S. cerevisiae deletion strains, locus YAL026C, strain drs2, stronger effect = lower value 0.989 | S. cerevisiae deletion strains, locus YAL030W, strain snc1, stronger effect = lower value 0.985 | S. cerevisiae deletion strains, locus YBL061C, strain skt5, stronger effect = lower value 0.97 | S. cerevisiae deletion strains, locus YBR009C, strain hhf1, stronger effect = lower value 0.914 | S. cerevisiae deletion strains, locus YBR023C, strain chs3, stronger effect = lower value 0.974 | S. cerevisiae deletion strains, locus YBR171W, strain sec66, stronger effect = lower value 0.987 | S. cerevisiae deletion strains, locus YBR231C, strain swc5, stronger effect = lower value 0.961 | S. cerevisiae deletion strains, locus YBR279W, strain paf1, stronger effect = lower value 0.98 | S. cerevisiae deletion strains, locus YCL011C, strain gbp2, stronger effect = lower value 0.969 | S. cerevisiae deletion strains, locus YCL016C, strain dcc1, stronger effect = lower value 0.991 | S. cerevisiae deletion strains, locus YCL061C, strain MRC1, stronger effect = lower value 0.983 | S. cerevisiae deletion strains, locus YCL069W, strain vba3, stronger effect = lower value 0.987 | S. cerevisiae deletion strains, locus YCR088W, strain abp1, stronger effect = lower value 0.99 | S. cerevisiae deletion strains, locus YDL005C, strain med2, stronger effect = lower value 0.968 | S. cerevisiae deletion strains, locus YDL040C, strain nat1, stronger effect = lower value 0.983 | S. cerevisiae deletion strains, locus YDR001C, strain nth1, stronger effect = lower value 0.984 | S. cerevisiae deletion strains, locus YDR069C, strain doa4, stronger effect = lower value 0.943 | S. cerevisiae deletion strains, locus YDR137W, strain rgp1, stronger effect = lower value 0.922 | S. cerevisiae deletion strains, locus YDR159W, strain sac3, stronger effect = lower value 0.977 | S. cerevisiae deletion strains, locus YDR195W, strain ref2 0.968 | S. cerevisiae deletion strains, locus YDR297W, strain sur2, stronger effect = lower value 0.973 | S. cerevisiae deletion strains, locus YDR334W, strain swr1, stronger effect = lower value 0.985 | S. cerevisiae deletion strains, locus YDR335W, strain msn5, stronger effect = lower value 0.992 | S. cerevisiae deletion strains, locus YDR392W, strain spt3, stronger effect = lower value 0.89 | S. cerevisiae deletion strains, locus YEL003W, strain gim4, stronger effect = lower value 0.974 | S. cerevisiae deletion strains, locus YEL037C, strain rad23, stronger effect = lower value 0.987 | S. cerevisiae deletion strains, locus YEL061C, strain CIN8 (second series), stronger effect = lower value 0.965 | S. cerevisiae deletion strains, locus YER015W, strain faa2, stronger effect = lower value 0.975 | S. cerevisiae deletion strains, locus YER016W, strain bim1, stronger effect = lower value 0.982 | S. cerevisiae deletion strains, locus YER111C, strain swi4, stronger effect = lower value 0.985 | S. cerevisiae deletion strains, locus YER155C, strain BEM2 (second series), stronger effect = lower value 0.982 | S. cerevisiae deletion strains, locus YFR010W, strain ubp6, stronger effect = lower value 0.971 | S. cerevisiae deletion strains, locus YGL167C, strain pmr1, stronger effect = lower value 0.962 | S. cerevisiae deletion strains, locus YGL173C, strain kem1, stronger effect = lower value 0.967 | S. cerevisiae deletion strains, locus YGL227W, strain vid30, stronger effect = lower value 0.978 | S. cerevisiae deletion strains, locus YGL240W, strain doc1, stronger effect = lower value 0.933 | S. cerevisiae deletion strains, locus YGL253W, strain hxk2, stronger effect = lower value 1 | S. cerevisiae deletion strains, locus YHR013C, strain ard1, stronger effect = lower value 0.865 | S. cerevisiae deletion strains, locus YHR027C, strain rpn1, stronger effect = lower value 0.989 | [5] 0.94 | S. cerevisiae deletion strains, locus YHR079C, strain IRE1, stronger effect = lower value 0.958 | S. cerevisiae deletion strains, locus YHR142W, strain chs7, stronger effect = lower value 0.978 | S. cerevisiae deletion strains, locus YJL092W, strain hpr5, stronger effect = lower value 0.985 | S. cerevisiae deletion strains, locus YJL095W, strain BCK1 (second series), stronger effect = lower value 0.993 | S. cerevisiae deletion strains, locus YJL095W, strain BCK1, stronger effect = lower value 1.01 | S. cerevisiae deletion strains, locus YJL115W, strain asf1, stronger effect = lower value 1 | S. cerevisiae deletion strains, locus YJL129C, strain trk1, stronger effect = lower value 0.896 | S. cerevisiae deletion strains, locus YJL154C, strain vps35, stronger effect = lower value 0.987 | S. cerevisiae deletion strains, locus YJL164C, strain tpk1, stronger effect = lower value 0.97 | S. cerevisiae deletion strains, locus YJL166W, strain qcr8, stronger effect = lower value 0.943 | [6] 0.974 | S. cerevisiae deletion strains, locus YJR066W, strain TOR1, stronger effect = lower value 0.943 | S. cerevisiae deletion strains, locus YKL160W, strain elf1, stronger effect = lower value 0.993 | S. cerevisiae deletion strains, locus YKR026C, strain gcn3, stronger effect = lower value 0.953 | S. cerevisiae deletion strains, locus YKR091W, strain srl3, stronger effect = lower value 0.981 | S. cerevisiae deletion strains, locus YLL001W, strain dnm1, stronger effect = lower value 1.01 | S. cerevisiae deletion strains, locus YLL026W, stronger effect = lower value 0.98 | S. cerevisiae deletion strains, locus YLL041C, strain sdh2, stronger effect = lower value 0.989 | S. cerevisiae deletion strains, locus YLR027C, strain aat2, stronger effect = lower value 0.972 | S. cerevisiae deletion strains, locus YLR113W, strain HOG1, stronger effect = lower value 1 | S. cerevisiae deletion strains, locus YLR221C, strain rsa3, stronger effect = lower value 0.925 | S. cerevisiae deletion strains, locus YLR258W, strain gsy2, stronger effect = lower value 0.97 | S. cerevisiae deletion strains, locus YLR262C, strain YPT6 (second series), stronger effect = lower value 0.904 | S. cerevisiae deletion strains, locus YLR320W, strain mms22, stronger effect = lower value 0.952 | S. cerevisiae deletion strains, locus YLR342W, strain FKS1, stronger effect = lower value 0.949 | S. cerevisiae deletion strains, locus YLR357W, strain rsc2, stronger effect = lower value 0.975 | S. cerevisiae deletion strains, locus YLR370C, strain arc18, stronger effect = lower value 0.978 | S. cerevisiae deletion strains, locus YLR384C, strain iki3, stronger effect = lower value 0.997 | S. cerevisiae deletion strains, locus YML120C, strain ndi1, stronger effect = lower value 0.987 | S. cerevisiae deletion strains, locus YMR058W, strain fet3, stronger effect = lower value 0.981 | S. cerevisiae deletion strains, locus YMR125W, strain sto1, stronger effect = lower value 0.975 | S. cerevisiae deletion strains, locus YMR129W, stronger effect = lower value 0.998 | S. cerevisiae deletion strains, locus YMR205C, strain PFK2, stronger effect = lower value 0.906 | S. cerevisiae deletion strains, locus YMR231W, strain pep5, stronger effect = lower value 1 | S. cerevisiae deletion strains, locus YNL071W, strain lat1, stronger effect = lower value 0.974 | S. cerevisiae deletion strains, locus YNL183C, strain NPR1, stronger effect = lower value 0.947 | S. cerevisiae deletion strains, locus YNL209W, strain ssb2, stronger effect = lower value 0.983 | S. cerevisiae deletion strains, locus YNL248C, strain rpa49, stronger effect = lower value 0.989 | S. cerevisiae deletion strains, locus YNL322C, strain KRE1 (second series), stronger effect = lower value 0.99 | S. cerevisiae deletion strains, locus YNR049C, strain mso1, stronger effect = lower value 0.982 | S. cerevisiae deletion strains, locus YOR001W, strain rrp6, stronger effect = lower value 0.996 | S. cerevisiae deletion strains, locus YOR070C, strain gyp1, stronger effect = lower value 0.989 | S. cerevisiae deletion strains, locus YOR080W, strain dia2, stronger effect = lower value 0.968 | S. cerevisiae deletion strains, locus YOR083W, strain WHI5, stronger effect = lower value 1 | S. cerevisiae deletion strains, locus YOR106W, strain vam3, stronger effect = lower value 0.951 | S. cerevisiae deletion strains, locus YOR231W, strain MKK1, stronger effect = lower value 0.958 | S. cerevisiae deletion strains, locus YOR265W, strain rbl2, stronger effect = lower value 0.989 | S. cerevisiae deletion strains, locus YOR270C, strain vph1, stronger effect = lower value 0.977 | S. cerevisiae deletion strains, locus YOR290C, strain snf2, stronger effect = lower value 0.915 | S. cerevisiae deletion strains, locus YPL051W, strain arl3, stronger effect = lower value 1.01 | S. cerevisiae deletion strains, locus YPL078C, strain atp4, stronger effect = lower value 0.995 | S. cerevisiae deletion strains, locus YPL106C, strain sse1, stronger effect = lower value 0.974 | S. cerevisiae deletion strains, locus YPL240C, strain hsp82, stronger effect = lower value 0.958 | S. cerevisiae deletion strains, locus YPL256C, strain CLN2, stronger effect = lower value 0.94
